Measurements from PubChem BioAssay AID690 (Sanford-Burnham Center for Chemical Genomics, 2007).
The campaign covered roughly 96,000 compounds. About 80 (0.08%) were called active. No rule for the calls is given here. The list is a sample of the results. Results with a measured potency or affinity are listed apart. Residues, ends and D or L forms follow the SMILES beside them.

Target: Alkaline phosphatase, placental type (Homo sapiens) (UniProt P05187)
Test: PLAP enzyme inhibitors, biochemical, luminescence, HTS (AID 690)
Details: purified PLAP, luminescent substrate; at 20 µM; hits give high values

Alkaline phosphatase, placental type (Homo sapiens), sequence (P05187 whole entry, looked up): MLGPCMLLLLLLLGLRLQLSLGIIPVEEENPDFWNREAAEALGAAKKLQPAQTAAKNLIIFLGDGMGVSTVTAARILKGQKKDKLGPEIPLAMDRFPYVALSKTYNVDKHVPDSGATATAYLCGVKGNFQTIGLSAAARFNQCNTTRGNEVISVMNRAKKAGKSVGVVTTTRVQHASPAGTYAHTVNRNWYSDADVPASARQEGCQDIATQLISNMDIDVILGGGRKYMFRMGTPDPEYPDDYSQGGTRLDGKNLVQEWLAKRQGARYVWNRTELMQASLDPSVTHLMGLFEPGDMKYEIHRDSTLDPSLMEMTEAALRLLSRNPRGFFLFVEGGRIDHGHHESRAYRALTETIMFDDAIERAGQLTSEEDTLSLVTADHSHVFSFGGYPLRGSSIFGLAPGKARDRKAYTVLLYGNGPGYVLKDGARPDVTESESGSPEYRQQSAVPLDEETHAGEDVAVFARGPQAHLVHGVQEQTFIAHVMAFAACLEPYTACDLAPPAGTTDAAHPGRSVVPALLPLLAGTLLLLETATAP

inhibition, inactive:
CCO/C=C1/C(=O)N(CC)c2ccccc21 4.3%
O=C(OCC(O)CN1CCCCC1)C12CC3CC(CC(C3)C1)C2 (configuration not stated) -58.5%
COC(=O)C(N)Cc1ccc(O)cc1 (configuration not stated) 18.8%
COC(=O)C(CC(C)C)NC(=O)C(N)Cc1ccccc1 (stereo not drawn) (H-Phe-Leu-OMe; configuration not given here) -5.6%
O=C(CC(NC(=O)c1ccccc1Cl)c1ccccc1)Nc1ccc2c(c1)OCO2 (configuration not stated) 2.4%
Cc1cccc(NC(=O)C2c3ccccc3C(=O)N3CCc4ccccc4C23)n1 (configuration not stated) 2.2%
O=C(/C(=C/c1ccc(Cl)cc1)c1nc2ccccc2[nH]1)c1cccs1 -30.3%
COc1cc(/C=C(/C(=O)c2cccs2)c2nc3ccccc3[nH]2)ccc1O 33.6%
COc1cc(CNCCc2ccc(F)cc2)ccc1OCc1ccc(Cl)nc1 -50.6%
O=C(N1CCOCC1)C12CC3CC(C1)CC(c1ccccc1)(C3)C2 -20.7%
CCSC1=N/C(=C\c2ccc(C(=O)O)cc2)C(=O)S1 11.5%
CSC1=N/C(=C\c2ccc(C)cc2)C(=O)S1 1.7%
Cn1nc([N+](=O)[O-])nc1N1CCN(c2ccc(F)cc2)CC1 20.5%
CCOC(=O)N1CCC(NC(=O)C(CC(C)C)NC(=O)C2CCC(C)CC2)CC1 (configuration not stated) -63.6%
CCN(CC)C(=O)Cn1c(=O)n(-c2ccccc2)c(=O)n1CC(=O)N(CC)CC 8.2%
COC(=O)c1cn[nH]c1NC(=S)Nc1ccc(Cl)c(Cl)c1 -146%
COC(=O)c1cn[nH]c1NC(=S)Nc1ccc(C)cc1Cl -10%
CN(C)S(=O)(=O)c1cccc(C(=O)Nc2cc(Cl)cc(Cl)c2)c1 -58.5%
Cc1noc(C)c1COC(=O)COc1ccc2c(C)cc(=O)oc2c1 8.3%
CCOC(=O)/C(C#N)=C1/C=Cc2ccccc2N1CC 3.8%
CCN1C(=C2C(=O)c3ccccc3C2=O)C=Cc2ccccc21 46.7%
CCOc1ccc(CSC(=N)N)cc1[N+](=O)[O-] -79.6%
CCCCCOc1ccc(CSC(=N)N)cc1[N+](=O)[O-] 34.2%
CCN1/C(=C/C(=O)c2ccco2)Sc2ccccc21 -0.2%
CCN1/C(=C2\OC(=S)N(C)C2=O)Sc2ccccc21 13.9%
CCN(CC)S(=O)(=O)c1ccc(C(=O)Nc2cc(C)cc(C)c2)cc1 6%
Cc1ccc2nc(SCC(=O)Nc3ccc4c(c3)OCCO4)[nH]c2c1 -75.7%
